Among the data in PubChem BioAssay AID588852 (The Scripps Research Institute Molecular Screening Center, 2011) are inhibition values, retold here.

Molecules are shown by their SMILES. Hit rate of the full screen: of about 360,000 compounds, about 4,600 (1.3%) were called active. The sample holds actives, similar compounds and a random draw of the others, so the mix is not that of the screen. Values without a mark were called inactive.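 Rule for the calls: active = percent inhibition above its own plate's cutoff, namely the mean of that plate's compound wells plus 3 SD; inactive = the rest.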

The target in this assay is Muscarinic acetylcholine receptor M1 (Homo sapiens) (UniProt P11229). Nature of the assay: human M1 muscarinic receptor antagonists, primary screen, CHO-K1 cells, Fluo-8 calcium fluorescence, 1536-well (AID 588852).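 Note: peak over basal fluorescence ratio during 140 s after agonist addition; 0% = ACh EC80 plus DMSO and 100% = DMSO alone without agonist.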 As to conditions: CHO-K1 hM1, Fluo-8 calcium fluorescence, ACh EC80 antagonist; at 3 µM; hits give high values.
Sequence of Muscarinic acetylcholine receptor M1 (Homo sapiens) (P11229 whole entry, looked up): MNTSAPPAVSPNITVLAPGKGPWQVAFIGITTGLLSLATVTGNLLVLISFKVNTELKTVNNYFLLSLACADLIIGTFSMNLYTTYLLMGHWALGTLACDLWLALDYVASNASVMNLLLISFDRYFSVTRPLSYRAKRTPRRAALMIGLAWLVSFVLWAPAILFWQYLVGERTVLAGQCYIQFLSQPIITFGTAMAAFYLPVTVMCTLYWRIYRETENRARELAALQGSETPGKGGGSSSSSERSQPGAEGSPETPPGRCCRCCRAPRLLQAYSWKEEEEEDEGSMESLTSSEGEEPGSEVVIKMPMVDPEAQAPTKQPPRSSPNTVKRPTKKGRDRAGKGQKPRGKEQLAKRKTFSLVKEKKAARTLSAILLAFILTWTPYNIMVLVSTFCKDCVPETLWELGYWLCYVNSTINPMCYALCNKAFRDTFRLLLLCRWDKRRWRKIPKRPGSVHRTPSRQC
Turning to `CC(CC(C#N)(c1ccccc1)c1ccccc1)N1CCCCC1` (stereo not given), the inhibition was 75.2% (active).

In the case of `CCOC(=O)C1(Cc2ccc(Cl)cc2)CCN(C(C)CCn2cccn2)CC1` (stereo not given), the inhibition is 22.2%.

`O=c1[nH]c2ccccc2n1C1CCN(C(c2ccccc2)c2nnnn2Cc2ccccc2)CC1` (stereo not given): the inhibition is -3.28%.

For `O=c1[nH]c2ccccc2n1C1CCN(C(c2ccnc3ccccc23)c2nnnn2Cc2ccccc2)CC1` (stereo not given), the inhibition is 4.78%.

Consider `COC(=O)C(c1ccccc1)N1CCCCCC1` (stereo not given), for which the inhibition is -0.1%.

Regarding `COc1ccc(C(=O)C2CCCN(Cc3ccc(C)s3)C2)cc1OC` (stereo not given), the inhibition is 52.6% (active).

For the molecule `CCN(CC)P(=O)(Oc1cccc(C)c1)N(CC)CC`, the inhibition is -22.1%.

With `COc1ccc(-n2nnnc2C(c2cccc3ccccc23)N2CCC(n3c(=O)[nH]c4ccccc43)CC2)cc1` (stereo not given), the inhibition was 103% (active).

On to `COc1cc(C(=O)N2Cc3ccc(Br)cc3-n3nncc3C2)cc(OC)c1OC`, for which the inhibition is 1.07%.

On to `O=C(COc1ccc2ccccc2c1)N1CCN(Cc2ccncc2)CC1`, for which the inhibition was 14.5%.

As to `CCOC(=O)CNC(=O)N1Cc2cc(N3CCCCC3)ccc2-n2nncc2C1`, the inhibition was -0.57%.

As to `O=C(NC1CCCCC1)N1Cc2cc(N3CCCCC3)ccc2-n2nncc2C1`, the inhibition is 6.05%.

On to `CCn1cc(CN2CCCC(C(=O)c3cccc(C(F)(F)F)c3)C2)cn1` (stereo not given), for which the inhibition is 30.8%.

Take `CSc1ccc(C(=O)C2CCCN(Cc3ccn[nH]3)C2)cc1` (stereo not given): the inhibition was 62.7% (active).

With `COC(=O)C1=C(c2ccccc2)C[C@@H]2CC[C@H]1N2C(=O)N1CCCCC1`, the inhibition is -1.18%.

`O=C(c1cc2nc(-c3ccccc3)cc(-c3ccccc3)n2n1)N1CCC2(CC1)OCCO2`: the inhibition is -31%.

For the molecule `COC(=O)CN1C(=O)C2(C(C(=O)OC)=C(N)Oc3ccccc32)C2=C1CC(C)(C)CC2=O` (stereo not given), the inhibition is -6.88%.

Regarding `CC(C)Nc1nc(Cl)nc(NC(C)C)n1`, the inhibition is -4.88%.

In the case of `COC(=O)C1=C(c2ccccc2OCc2ccccc2)C[C@@H]2CC[C@H]1N2C(=O)NCc1ccc(OC)cc1`, the inhibition is 18.3%.

For the molecule `CCOC(=O)C1(c2ccccc2)CCN(CC(O)c2ccc(NC(C)=O)cc2)CC1` (stereo not given), the inhibition is -8.72%.

For `CCOP(=O)(OCC)C(NC(=O)NC)C(N)=O` (stereo not given), the inhibition was -7.67%.

Take `Cc1cc(=O)oc2c(C)c(OCC(=O)N3CCN(Cc4ccc5c(c4)OCO5)CC3)ccc12`: the inhibition was -1.03%.

As to `Cc1nn(Cc2ccccc2Cl)c(Cl)c1C(=O)OC(C(=O)NC(N)=O)C(C)C` (stereo not given), the inhibition was -7.79%.

With `CC12CCC3C(CCC4CC(=O)CCC43C)C1CC(=NO)C2=O` (stereo not given), the inhibition was -2.57%.

On to `CSc1nc2ccc(C)cc2c(=O)n1-c1cccnc1`, for which the inhibition was -6.09%.

`Cc1ccc(CN2CCCC(C(=O)c3ccc4c(c3)OCO4)C2)cc1C` (stereo not given): the inhibition is 84.4% (active).

With `CC(=NCc1ccc2c(c1)OCO2)c1c(O)[nH]c(=O)[nH]c1=O`, the inhibition is -24.2%.

Regarding `COc1ccc(C2NCc3ccc4c(c3-n3cccc32)OCO4)cc1OC` (stereo not given), the inhibition is -9.71%.

On to `CC(C(=O)Nc1ccc(Cl)cc1Cl)N1CC=C(c2ccccc2)CC1` (stereo not given), for which the inhibition was 18.7%.

Turning to `COC(=O)C1=C(c2cccc(OCc3ccccc3)c2)C[C@@H]2CC[C@H]1N2C(=O)NNCc1ccccc1`, the inhibition is 18.8%.

As to `CC(C)(C)[C@]1(O)C[C@@H]2OC(=O)C[C@@]23C(=O)O[C@@H]2OC(=O)[C@H](O)[C@]213`, the inhibition was -3.8%.

For the molecule `CC1CCCCN1Cc1cccnc1` (stereo not given), the inhibition is 3.5%.

On to `O=C(OCCN1CCOCC1)C1(c2ccccc2)CCCC1`, for which the inhibition is 35.5% (active).

On to `C=CCN1C(=O)NC(=O)/C(=C/c2ccc(OCC(=O)Nc3ccc(C)cc3)cc2)C1=O`, for which the inhibition is -8.3%.

Consider `CSCCC(c1nnnn1C(C)(C)C)N1CCC(n2c(=O)[nH]c3ccccc32)CC1` (stereo not given), for which the inhibition is -5.89%.

Regarding `COc1cccc(C(c2nnnn2-c2ccc3c(c2)OCCO3)N2CCC3(CC2)C(=O)NCN3c2ccccc2)c1OC` (stereo not given), the inhibition is -16.2%.

As for `CC1(C)C(c2ccccc2)=NC(c2cccnc2)=[N+]1[O-]`, the inhibition is -21%.

As for `O=C(Cc1ccccc1)N1CCN(C2CCCCCC2)CC1`, the inhibition was -0.63%.

For the molecule `CC(C)Oc1cccc(C(=O)C2CCCN(C3CCOCC3)C2)c1` (stereo not given), the inhibition was 62.5% (active).

In the case of `COc1ccc(-c2nc(CS(=O)CC(=O)N3CCC4(CC3)OCCO4)c(C)o2)cc1` (stereo not given), the inhibition was -12.6%.

For the molecule `COc1cccc(C(=O)N2C[C@H]3C[C@@H](C2)c2cccc(=O)n2C3)c1`, the inhibition was -17.6%.

On to `Cc1ccc2c(c1)C1CN(C)CCC1N2C(=O)Cn1nnc(-c2ccccc2F)n1` (stereo not given), for which the inhibition was 5.84%.

`Clc1ccc2nc3c(c(-c4ccccc4)c2c1)CNCC3`: the inhibition was 5.52%.

For the molecule `CCOc1cccc(=NC2CCCCC2)c2c(C)[nH]c(C)c12`, the inhibition was -4.64%.

Take `COC1C(O)C(C)OC(OC2CCC3(C=O)C(CCC4C3CCC3(C)C(C5=CC(=O)OC5)CCC43O)C2)C1O` (stereo not given): the inhibition was -8.54%.

Consider `CCCC[N+]1(C)C2CC(OC(=O)C(CO)c3ccccc3)CC1C1OC12` (stereo not given), for which the inhibition is 85.3% (active).

For `Cc1cc(OCc2cc(C(=O)O)oc2C)c2c3c(c(=O)oc2c1)CCCC3`, the inhibition was -3.16%.

As for `NC(=O)Nc1cccc(C(F)(F)F)c1`, the inhibition was -7.02%.

Take `COc1cccc(CN2CCCC(C(=O)c3ccccc3SC)C2)c1O` (stereo not given): the inhibition is 23.3%.

Consider `CC1CCCN1CCC(C(N)=O)(c1ccccc1)c1ccccc1` (stereo not given), for which the inhibition was 98.5% (active).

With `c1ccc(CCN2CCC3(CC2)OCCO3)cc1`, the inhibition was -10%.

For the molecule `CCCCC(=O)N/N=C/c1c(O)n(CC)c(=S)n(CC)c1=O`, the inhibition is -7.53%.

For the molecule `Cc1ccsc1C(=O)C1CCCN(Cc2ccc(O)cc2)C1` (stereo not given), the inhibition was 7.02%.

`CCCCCCCCCCCCn1ccc(=N)cc1`: the inhibition was 89.2% (active).

Consider `CCOc1ccc(CN(CCCl)CCCl)cc1C(=O)OC`, for which the inhibition was -7.91%.

Regarding `CCOC(=O)C1SC2(C(F)(F)C(F)F)CC1(O)c1c(c(OC)c3occc3c1OC)O2` (stereo not given), the inhibition was 46.3% (active).

In the case of `O=C(N/N=C/c1c(O)n(C2CC2)c(=S)[nH]c1=O)c1ccccc1`, the inhibition was -8.31%.

Regarding `Cn1c(O)c(C(=Nc2ccc(F)cc2)c2ccccc2)c(=O)n(C)c1=O`, the inhibition is -7.87%.

As to `OC(CNC1CCCCC1)c1ccccc1` (stereo not given), the inhibition was -2.05%.

For the molecule `c1ccc(C(CN2CCCCC2)c2ccccc2)cc1`, the inhibition is 50% (active).

Turning to `O=C(Nc1cccc(OC(=O)N2CCCCC2)c1)N1CCOCC1`, the inhibition was 12.4%.

As to `S=C(NCCc1ccccc1)N1Cc2cc(N3CCOCC3)ccc2-n2nncc2C1`, the inhibition was -7.43%.

For `CC(=O)NCC1=C(c2ccc3ccccc3c2)C[C@@H]2CC[C@H]1N2Cc1ccco1`, the inhibition is -9.51%.

For `CC[N+]1(C)CCCC(OC(=O)C(O)(c2ccccc2)c2ccccc2)C1` (stereo not given), the inhibition is 97.3% (active).

Take `COC(=O)C1=C(c2ccc(-c3ccccc3)c(F)c2)C[C@@H]2CC[C@H]1N2C(=O)NCc1ccc(F)cc1`: the inhibition was 1.14%.

Usually inhibition stands for the relative decrease from the control value, in per cent.
